Assay results reported in PubChem BioAssay (Tox21).
Values joined by “and” are separate entries in the source; they are usually repeats but may differ in a detail not shown here. Equal values may be shown once. Results filed as inconclusive are left out. A structure can be active in one record and inactive in another. Active and inactive are the calls of the source. Unless noted, calls come from the whole dose curve; as a rule, active = well fitted curve in the direction sought with a large enough effect in the repeat runs; inconclusive = weak or mixed curves; inactive = no such curve, though single readings can be large; an effect the other way counts as inactive or inconclusive.

Key:
[1] = qHTS assay to identify small molecule antagonists of the thyroid receptor (TR) signaling pathway (AID 743065); note: series mostly up to about 70 µM; nearly all actives have a fitted effect of over 55% in size
Procedure, shortened: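 GH3.TRE-Luc rat pituitary cells carrying two TR response elements driving luciferase were plated for 4 h, given compound plus 1 nM T3 (final), and incubated 23.5 h at 37 C. ONE-Glo luminescence measured reporter inhibition; CellTiter-Fluor fluorescence tracked cytotoxicity.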

[2] = tested on: thyroid hormone receptor (rat, GH3 cells); test: qHTS assay to identify small molecule agonists of the thyroid receptor (TR) signaling pathway (AID 743066; calls by dose curve)
[3] = target: Estrogen receptor (Homo sapiens) (UniProt P03372); test: qHTS assay to identify small molecule antagonists of the estrogen receptor alpha (ER-alpha) signaling pathway (AID 743069; active = well fitted curve in the direction sought with a large enough effect in the signal ratio in the repeat runs, not every such curve was filed as active; the % refers to the signal ratio)
Chain of Estrogen receptor (Homo sapiens) (P03372 whole entry, looked up): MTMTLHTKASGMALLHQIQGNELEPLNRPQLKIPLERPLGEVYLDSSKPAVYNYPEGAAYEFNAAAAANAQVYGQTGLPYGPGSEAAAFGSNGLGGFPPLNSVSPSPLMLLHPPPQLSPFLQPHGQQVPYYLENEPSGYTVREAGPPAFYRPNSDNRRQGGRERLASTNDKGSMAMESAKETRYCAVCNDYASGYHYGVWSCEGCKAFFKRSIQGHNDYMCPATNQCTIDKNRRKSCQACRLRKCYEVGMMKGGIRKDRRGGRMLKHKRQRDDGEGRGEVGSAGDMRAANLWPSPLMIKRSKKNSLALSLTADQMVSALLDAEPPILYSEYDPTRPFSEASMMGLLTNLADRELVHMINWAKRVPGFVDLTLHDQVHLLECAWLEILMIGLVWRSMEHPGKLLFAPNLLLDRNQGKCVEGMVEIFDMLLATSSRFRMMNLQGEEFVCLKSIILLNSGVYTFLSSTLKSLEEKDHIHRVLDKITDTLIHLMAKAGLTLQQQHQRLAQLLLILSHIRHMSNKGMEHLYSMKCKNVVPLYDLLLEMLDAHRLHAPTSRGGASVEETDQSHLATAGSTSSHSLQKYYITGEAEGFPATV
Procedure, shortened: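 Estradiol-stimulated ER-alpha-UAS-bla HEK293 cells, 18 hr compound exposure at 37C. LiveBLAzer B/G substrate, 2 hr RT, fluorescence read.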

[4] = qHTS assay to identify small molecule antagonists of the estrogen receptor alpha (ER-alpha) signaling pathway - cell viability counter screen (AID 743074; calls by dose curve;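 note: HEK293 cells carrying ER-alpha-UAS-bla reporter stimulated with 17beta-estradiol; nearly all actives have a fitted effect of over 45% in size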)
[5] = target: Estrogen receptor (Homo sapiens) (UniProt P03372); test: qHTS assay to identify small molecule agonists of the estrogen receptor alpha (ER-alpha) signaling pathway (AID 743075; calls by dose curve;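 note: HEK293 GripTite cells with ER-alpha and UAS-driven beta-lactamase reporter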)
[6] = target: Estrogen receptor (Homo sapiens) (UniProt P03372); test: qHTS assay to identify small molecule agonists of the estrogen receptor alpha (ER-alpha) signaling pathway using the BG1 cell line (AID 743079); note: nearly all actives have a fitted effect of over 20% in size; note: potency is the fitted concentration of half-maximal effect
[7] = qHTS assay to identify small molecule antagonists of the estrogen receptor alpha (ER-alpha) signaling pathway using the BG1 cell line (AID 743080; calls by dose curve;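 note: BG1 cells stimulated with 17beta-estradiol alongside compound; series mostly up to about 70 µM; nearly all actives have a fitted effect of over 25% in size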)
Procedure, shortened: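 Seeding, 24 h rest, compound transfer from DMSO, 17beta-estradiol addition, 21.5 h incubation, CellTiter-Fluor (30 min, 37 C), then ONE-Glo (30 min, room temperature): this sequence was run on BG1-Luc-4E2 reporter cells.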

[8] = qHTS assay to identify small molecule antagonists of the estrogen receptor alpha (ER-alpha) signaling pathway using the BG1 cell line - cell viability counter screen (AID 743081);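 note: compound given together with 17beta-estradiol as the ER stimulus; series mostly up to about 70 µM; nearly all actives have a fitted effect of over 45% in size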
Aromatase (Homo sapiens) = Aromatase (Homo sapiens) (UniProt P11511); test: qHTS assay to identify aromatase inhibitors (AID 743083); note: series mostly up to about 70 µM; nearly all actives have a fitted effect of over 55% in size
Chain of Aromatase (Homo sapiens) (P11511 whole entry, looked up): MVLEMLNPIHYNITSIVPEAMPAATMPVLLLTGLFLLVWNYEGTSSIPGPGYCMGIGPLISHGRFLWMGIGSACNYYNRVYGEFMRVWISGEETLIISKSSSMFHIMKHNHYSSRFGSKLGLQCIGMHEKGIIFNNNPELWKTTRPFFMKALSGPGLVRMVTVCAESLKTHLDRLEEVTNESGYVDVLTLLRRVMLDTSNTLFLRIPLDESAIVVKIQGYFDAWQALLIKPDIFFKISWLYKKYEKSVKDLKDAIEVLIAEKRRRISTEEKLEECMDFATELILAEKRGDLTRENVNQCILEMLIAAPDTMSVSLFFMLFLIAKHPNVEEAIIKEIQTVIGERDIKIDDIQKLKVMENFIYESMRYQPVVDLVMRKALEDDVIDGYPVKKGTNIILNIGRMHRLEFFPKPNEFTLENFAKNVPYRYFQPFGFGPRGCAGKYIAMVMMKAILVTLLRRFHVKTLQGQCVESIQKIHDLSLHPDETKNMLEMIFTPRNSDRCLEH

[9] = qHTS assay to identify aromatase inhibitors - cell viability counter screen (AID 743084);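 note: cells stimulated with testosterone during compound exposure; nearly all actives have a fitted effect of over 55% in size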
[10] = target: Aryl hydrocarbon receptor (Homo sapiens) (UniProt P35869); test: qHTS assay to identify small molecule that activate the aryl hydrocarbon receptor (AhR) signaling pathway (AID 743085);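 note: HG2L7.5c1 human HepG2 liver cells with stably integrated DRE-driven firefly reporter; series mostly up to about 70 µM; nearly all actives have a fitted effect of over 15% in size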
Chain of Aryl hydrocarbon receptor (Homo sapiens) (P35869 whole entry, looked up): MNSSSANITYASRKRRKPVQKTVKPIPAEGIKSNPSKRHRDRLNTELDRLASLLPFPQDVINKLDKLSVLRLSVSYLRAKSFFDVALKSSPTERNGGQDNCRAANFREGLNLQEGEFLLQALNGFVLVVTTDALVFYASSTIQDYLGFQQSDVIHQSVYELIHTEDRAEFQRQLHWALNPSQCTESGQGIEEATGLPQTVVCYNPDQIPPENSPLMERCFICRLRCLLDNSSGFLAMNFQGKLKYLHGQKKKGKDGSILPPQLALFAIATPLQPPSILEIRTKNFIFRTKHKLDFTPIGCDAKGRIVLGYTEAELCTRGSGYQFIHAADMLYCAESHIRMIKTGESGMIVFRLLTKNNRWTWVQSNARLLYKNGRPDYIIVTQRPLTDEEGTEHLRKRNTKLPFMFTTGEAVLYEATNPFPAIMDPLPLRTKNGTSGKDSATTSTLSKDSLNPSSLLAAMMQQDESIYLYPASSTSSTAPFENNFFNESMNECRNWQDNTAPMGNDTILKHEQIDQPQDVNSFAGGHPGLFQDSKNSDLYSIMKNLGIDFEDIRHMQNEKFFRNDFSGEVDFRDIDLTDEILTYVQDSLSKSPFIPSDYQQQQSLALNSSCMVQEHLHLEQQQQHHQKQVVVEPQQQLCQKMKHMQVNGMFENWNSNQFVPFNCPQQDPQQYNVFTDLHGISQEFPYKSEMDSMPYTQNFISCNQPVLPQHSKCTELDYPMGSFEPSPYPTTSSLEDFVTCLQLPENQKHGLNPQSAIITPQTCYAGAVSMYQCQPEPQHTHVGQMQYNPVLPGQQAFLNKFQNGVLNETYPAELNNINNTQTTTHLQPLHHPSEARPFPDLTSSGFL
Procedure, shortened: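 Luminescence (ONE-Glo) from a dioxin-responsive-element luciferase reporter in HG2L7.5c1 HepG2 cells after 24 hr compound exposure at 37C; viability measured by CellTiter-Fluor fluorescence beforehand.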

[11] = qHTS assay to identify small molecule that activate the aryl hydrocarbon receptor (AhR) signaling pathway - cell viability counter screen (AID 743086);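 note: HepG2 liver cells carrying the AhR DRE luciferase reporter; series mostly up to about 70 µM; nearly all actives have a fitted effect of over 45% in size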
Procedure, shortened: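 HepG2-AhR-luc (HG2L7.5c1) cells, 4000/well, were preincubated 5 h at 37C, exposed to compound in qHTS format for 24 hr at 37C, then given CellTiter-Fluor for 30 min; viability was read as fluorescence in the reporter wells.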

[12] = target: Peroxisome proliferator-activated receptor gamma (Homo sapiens) (UniProt P37231); test: qHTS assay to identify small molecule agonists of the peroxisome proliferator-activated receptor gamma (PPARg) signaling pathway (AID 743094; active = well fitted activation curve with a large enough effect in the signal ratio in the repeat runs, not every such curve was filed as active; the % refers to the signal ratio)
Chain of Peroxisome proliferator-activated receptor gamma (Homo sapiens) (P37231 whole entry, looked up): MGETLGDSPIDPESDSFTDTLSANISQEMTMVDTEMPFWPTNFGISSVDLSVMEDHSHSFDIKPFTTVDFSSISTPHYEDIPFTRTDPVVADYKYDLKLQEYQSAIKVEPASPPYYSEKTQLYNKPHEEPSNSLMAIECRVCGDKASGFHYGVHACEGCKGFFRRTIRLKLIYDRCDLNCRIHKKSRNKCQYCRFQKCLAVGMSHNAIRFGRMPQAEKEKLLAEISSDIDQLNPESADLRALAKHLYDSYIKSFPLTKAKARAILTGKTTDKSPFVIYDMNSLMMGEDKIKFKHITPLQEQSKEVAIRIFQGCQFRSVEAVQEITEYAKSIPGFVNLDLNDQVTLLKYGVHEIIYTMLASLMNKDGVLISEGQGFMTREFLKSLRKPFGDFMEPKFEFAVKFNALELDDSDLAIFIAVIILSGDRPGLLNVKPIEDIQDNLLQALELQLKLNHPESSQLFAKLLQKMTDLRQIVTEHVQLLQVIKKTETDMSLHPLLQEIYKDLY
Procedure, shortened: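 Quantitative HTS agonist mode: stable HEK293H line with UAS-beta-lactamase reporter under PPARg control, 17 h compound exposure at 37C, fluorescence after 1 h FRET substrate loading at room temperature.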

[13] = target: Peroxisome proliferator-activated receptor gamma (Homo sapiens) (UniProt P37231); test: qHTS assay to identify small molecule antagonists of the peroxisome proliferator-activated receptor gamma (PPARg) signaling pathway (AID 743191; calls by dose curve; note: series mostly up to about 63 µM; nearly all actives have a fitted effect of over 30% in size)
Procedure, shortened: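 GeneBLAzer PPARg UAS-bla HEK293H cells carrying a UAS-driven beta-lactamase reporter were plated at 3000 cells/well, preincubated 5 h at 37C, then given compound for 17 h at 37C; LiveBLAzer B/G FRET substrate was read after 1 h at room temperature.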

[14] = qHTS assay to identify small molecule antagonists of the peroxisome proliferator-activated receptor gamma (PPARg) signaling pathway - cell viability counter screen (AID 743194); note: nearly all actives have a fitted effect of over 55% in size
Procedure, shortened: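 PPARg-UAS-bla HEK293H cells were plated, rested 5 h at 37 C, then treated with compounds plus rosiglitazone (50 nM final) for 17 h at 37 C; viability was then read by CellTiter-Glo luminescence after 30 min at room temperature.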

[15] = qHTS assay for small molecule agonists of the antioxidant response element (ARE) signaling pathway (AID 743202; active = well fitted activation curve with a large enough effect in the signal ratio in the repeat runs, not every such curve was filed as active; the % refers to the signal ratio; note: potency is the fitted concentration of half-maximal effect)
Procedure, shortened: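 Compounds delivered in DMSO to ARE-bla HepG2 cells (2,000 cells/well, pre-incubated 5 h) and left 16 h at 37 C. LiveBLAzer B/G FRET substrate then added for 2 h at RT before fluorescence reading.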

[16] = qHTS assay for small molecule agonists of the antioxidant response element (ARE) signaling pathway - cell viability counter screen (AID 743203; calls by dose curve; note: nearly all actives have a fitted effect of over 55% in size)
Procedure, shortened: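 Seeded at 2,000 cells/well, ARE-bla HepG2 cells were incubated 5 hrs before compound addition. After 16 hrs of treatment at 37C with 5% CO2, CellTiter-Glo reagent was added and luminescence read 30 min later.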

[17] = qHTS assay for small molecule activators of the heat shock response signaling pathway - cell viability counter screen (AID 743209); note: nearly all actives have a fitted effect of over 50% in size
Procedure, shortened: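 First, HSE-bla HeLa cells were seeded at 1500 cells/well and kept overnight at 37 C. Next, compounds were pinned in and incubated 5 h. After the FRET substrate step, CellTiter-Glo was added and luminescence read 30 min later.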

[18] = qHTS assay for small molecule activators of the heat shock response signaling pathway (AID 743210; active = well fitted activation curve with a large enough effect in the signal ratio in the repeat runs, with a control signal flat, not every such curve was filed as active; the % refers to the signal ratio;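 note: HeLa cells with beta-lactamase reporter driven by heat shock elements; series mostly up to about 63 µM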)
Procedure, shortened: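 Reporter gene assay: HeLa cells stably bearing an HSE-bla construct, compound treatment 5 h at 37 C, LiveBLAzer substrate 2.5 h at RT, fluorescence intensity.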

[19] = qHTS assay to identify small molecule agonists of the peroxisome proliferator-activated receptor delta (PPARd) signaling pathway - cell viability counter screen (AID 743211); note: nearly all actives have a fitted effect of over 55% in size
Procedure, shortened: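 Viability was measured as CellTiter-Glo luminescence (30 min, room temperature) in the same wells as the beta-lactamase readout. GeneBLAzer PPARd UAS-bla HEK293H cells received compound after 5 h plating and were incubated 17 h at 37 C.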

Measured: Potency

CCNC(=S)NCC
inactive and 54.5 µM (active): [6]
inactive: [1] | [2] | [3] | [4] | [5] | [7] | [8] | Aromatase (Homo sapiens) | [9] | [10] | [11] | [12] | [13] | [14] | [15] | [16] | [17] | [18] | [19]

C=CCCCCCCCCC(=O)O
inactive: [1] | [2] | [3] | [4] | [5] | [6] | [7] | [8] | Aromatase (Homo sapiens) | [9] | [10] | [11] | [12] | [14] | [15] | [16] | [17] | [18] | [19]

CC(C)OC(=O)COc1ccc(Cl)cc1Cl
inactive: [1] | [2] | [3] | [4] | [5] | [6] | [7] | [8] | Aromatase (Homo sapiens) | [9] | [10] | [11] | [12] | [13] | [14] | [15] | [16] | [17] | [18] | [19]

C=CC(C)CCCC(C)(C)O (stereo unspecified)
inactive: [1] | [2] | [3] | [4] | [5] | [6] | [7] | [8] | Aromatase (Homo sapiens) | [9] | [10] | [11] | [12] | [13] | [14] | [15] | [16] | [17] | [19]

COc1ccc([N+](=O)[O-])cc1N
inactive: [1] | [2] | [3] | [4] | [5] | [6] | [7] | [8] | Aromatase (Homo sapiens) | [9] | [11] | [12] | [13] | [14] | [15] | [16] | [17] | [18] | [19]

O=C1CCCC1
inactive: [1] | [2] | [3] | [4] | [5] | [6] | [7] | [8] | Aromatase (Homo sapiens) | [9] | [10] | [11] | [12] | [13] | [14] | [15] | [16] | [17] | [18] | [19]

CC(=O)OCc1ccco1
inactive: [1] | [2] | [3] | [4] | [5] | [6] | [7] | [8] | Aromatase (Homo sapiens) | [9] | [10] | [11] | [12] | [13] | [14] | [15] | [16] | [17] | [19]

CCCCCCCCCCCC(=O)OC
inactive: [1] | [2] | [3] | [4] | [5] | [6] | [7] | [8] | Aromatase (Homo sapiens) | [9] | [11] | [12] | [13] | [14] | [15] | [16] | [17] | [18] | [19]

CC(CCO)CC(C)(C)C (stereo unspecified)
inactive: [1] | [2] | [3] | [4] | [5] | [6] | [7] | [8] | Aromatase (Homo sapiens) | [9] | [10] | [11] | [12] | [13] | [14] | [15] | [16] | [17] | [19]

CCCCCCCO
inactive: [1] | [2] | [3] | [4] | [5] | [6] | [7] | [8] | Aromatase (Homo sapiens) | [9] | [10] | [11] | [12] | [13] | [14] | [15] | [16] | [17] | [18] | [19]

OCc1ccccc1
inactive: [1] | [2] | [3] | [4] | [5] | [6] | [7] | [8] | Aromatase (Homo sapiens) | [9] | [10] | [11] | [12] | [13] | [14] | [15] | [16] | [17] | [18] | [19]

CCc1ccccc1CC
inactive: [1] | [2] | [3] | [4] | [5] | [6] | [7] | [8] | Aromatase (Homo sapiens) | [9] | [11] | [12] | [13] | [14] | [15] | [16] | [17] | [18] | [19]

C=C(C)C(=O)OCC(C)C
inactive: [1] | [2] | [3] | [4] | [5] | [6] | [7] | [8] | Aromatase (Homo sapiens) | [9] | [10] | [11] | [12] | [13] | [14] | [15] | [16] | [17] | [19]

CCCCCCCCCCCCCCCCO
inactive: [1] | [2] | [3] | [4] | [5] | [6] | [7] | [8] | Aromatase (Homo sapiens) | [9] | [10] | [11] | [12] | [13] | [14] | [16] | [17] | [18] | [19]

O=C(O)c1ccc(S(=O)(=O)N(Cl)Cl)cc1
27.5 µM (active) and inactive: [15]
inactive: [1] | [2] | [3] | [4] | [5] | [6] | [7] | [8] | Aromatase (Homo sapiens) | [9] | [10] | [11] | [12] | [13] | [14] | [16] | [17] | [18] | [19]
